The source of these data is PubChem BioAssay (EPA / NIEHS).

Holding throughout (conditions): mRNA level, 48 h; actives raise or lower the signal
Read-out in experiment [1]: Fatty acid synthase (Homo sapiens) (UniProt P49327)
In words: LTEA_HepaRG_FASN: Life Technologies and Expression Analysis (LTEA) Assay for Fatty Acid Synthase (FASN) using HepaRG (AID 2283448). The essentials:
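Cells were plated, cultured 48 h, switched to serum-free induction medium, then dosed in duplicate (max 100 uM, half-log dilutions, 0.5% DMSO) for 48 h. RNA was then isolated and FASN quantified by qRT-PCR.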

Read-out in experiment [2]: Cyclin Dependent Kinase Inhibitor 1A (CDKN1A), CDKN1A (gene 1026)
In words: LTEA_HepaRG_CDKN1A: Life Technologies and Expression Analysis (LTEA) Assay for Cyclin Dependent Kinase Inhibitor 1A (CDKN1A) using HepaRG (AID 2283450). The essentials: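 Differentiated human HepaRG cells, pre-cultured 48 h, were exposed in duplicate for 48 h in serum-free induction medium to eight half-log concentrations up to 100 uM (0.5% DMSO). CDKN1A mRNA was measured by qRT-PCR, normalized to ACTB/GAPDH/POLR2A, bidirectionally fitted versus DMSO.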

Read-out in experiment [3]: Cyclin D1 (CCND1), CCND1 (gene 595)
In words: LTEA_HepaRG_CCND1: Life Technologies and Expression Analysis (LTEA) Assay for Cyclin D1 (CCND1) using HepaRG (AID 2283451).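 As to AC50: TaqMan qRT-PCR transcript level normalised to ACTB GAPDH and POLR2A housekeeping genes.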 In outline:
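Differentiated human HepaRG cells in serum-free induction medium were exposed 48 h to eight half-log concentrations up to 100 uM in 0.5% DMSO; mRNA quantified by TaqMan qRT-PCR, normalized to ACTB, GAPDH, POLR2A, fitted bidirectionally versus DMSO.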

Read-out in experiment [4]: catalase (CAT), CAT (gene 847)
Description: LTEA_HepaRG_CAT: Life Technologies and Expression Analysis (LTEA) Assay for catalase (CAT) using HepaRG (AID 2283452). In outline: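 HepaRG cells in serum-free induction medium, 0.5% DMSO vehicle, exposed 48 h in duplicate over 8 half-log concentrations from 100 uM. CAT mRNA measured by qRT-PCR, normalized to ACTB, GAPDH, POLR2A; bidirectional fit versus DMSO.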

Read-out in experiment [5]: flavin-containing dimethylaniline monooxygenases 3 (FMO3), FMO3 (gene 2328)
Description: LTEA_HepaRG_FMO3: Life Technologies and Expression Analysis (LTEA) Assay for flavin-containing dimethylaniline monooxygenases 3 (FMO3) using HepaRG (AID 2283453). The essentials: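 FMO3 transcript quantified by TaqMan qRT-PCR against three housekeeping genes after 48 h chemical exposure of HepaRG cells. Eight-point half-log series, top 100 uM, 0.5% DMSO vehicle; phenobarbital 1mM induction control; up- or down-regulation fitted.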

Read-out in experiment [6]: Cytochrome P450 (CYP1A1), CYP1A1 (gene 1543)
In words: LTEA_HepaRG_CYP1A1: Life Technologies and Expression Analysis (LTEA) Assay for Cytochrome P450 (CYP1A1) using HepaRG (AID 2283454). The essentials: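 Differentiated HepaRG cells in serum-free induction medium were exposed in duplicate for 48 h to eight half-log concentrations up to 100 uM in 0.5% DMSO. CYP1A1 mRNA was quantified by TaqMan qRT-PCR, normalized to ACTB, GAPDH and POLR2A.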

Read-out in experiment [7]: CFLAR gene, CFLAR (gene 8837)
In words: LTEA_HepaRG_CFLAR: Life Technologies and Expression Analysis (LTEA) Assay for CFLAR gene using HepaRG (AID 2283455). The essentials: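 qRT-PCR read-out (Fluidigm/TaqMan) of CFLAR mRNA, normalized to three housekeeping genes, in differentiated human HepaRG cells after 48 h chemical exposure; 8-point half-log series from 100 uM in 0.5% DMSO; bidirectional curve fitting versus DMSO.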

Read-out in experiment [8]: Forkhead box O1 (FOXO1), FOXO1 (gene 2308)
Description: LTEA_HepaRG_FOXO1: Life Technologies and Expression Analysis (LTEA) Assay for Forkhead box O1 (FOXO1) using HepaRG (AID 2283456). In outline: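 HepaRG, 48 h exposure, 8-pt half-log series from 100 uM in 0.5% DMSO, duplicates; Fluidigm qRT-PCR mRNA, housekeeping-normalised; bidirectional fit vs DMSO baseline.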

Read-out in experiment [9]: growth arrest and DNA damage 45 (GADD45A), GADD45A (gene 1647)
In words: LTEA_HepaRG_GADD45A: Life Technologies and Expression Analysis (LTEA) Assay for growth arrest and DNA damage 45 (GADD45A) using HepaRG (AID 2283458). The essentials:
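Transcript induction or loss, quantified by TaqMan qRT-PCR against three housekeeping genes, is the read-out. HepaRG cells received chemicals for 48 h across eight half-log concentrations from 100 uM in 0.5% DMSO; gain and loss fitted relative to DMSO.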

Read-out in experiment [10]: Forkhead box O3 (FOXO3), FOXO3 (gene 2309)
In words: LTEA_HepaRG_FOXO3: Life Technologies and Expression Analysis (LTEA) Assay for Forkhead box O3 (FOXO3) using HepaRG (AID 2283459). In outline:
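qRT-PCR readout of FOXO3 transcript, normalized to three housekeeping genes (ACTB, GAPDH, POLR2A); gain or loss fitted against 0.5% DMSO vehicle. HepaRG cells, 48 h chemical exposure, 8-point half-log series, top 100 uM.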

Read-out in experiment [11]: growth arrest and DNA damage 45 (GADD45B), GADD45B (gene 4616)
Description: LTEA_HepaRG_GADD45B: Life Technologies and Expression Analysis (LTEA) Assay for growth arrest and DNA damage 45 (GADD45B) using HepaRG (AID 2283461). In outline: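 Differentiated HepaRG cells, plated 48 h then switched to serum-free induction medium, were exposed 48 h in duplicate to eight half-log concentrations from 100 uM in 0.5% DMSO; mRNA quantified by qRT-PCR, normalized to ACTB/GAPDH/POLR2A, bidirectional fit versus DMSO.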

Read-out in experiment [12]: ABC Transporter (ABCC3), ABCC3 (gene 8714)
In words: LTEA_HepaRG_ABCC3: Life Technologies and Expression Analysis (LTEA) Assay for ABC Transporter (ABCC3) using HepaRG (AID 2283462). The essentials: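 HepaRG cells in serum-free induction medium were exposed for 48 h in duplicate to 8-point half-log concentrations topping at 100 uM in 0.5% DMSO. ABCC3 mRNA was measured by qRT-PCR normalized to ACTB, GAPDH and POLR2A, with bidirectional fitting versus DMSO.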

Read-out in experiment [13]: Tumor necrosis factor receptor superfamily member 6 (Homo sapiens) (UniProt P25445)
In words: LTEA_HepaRG_FAS: Life Technologies and Expression Analysis (LTEA) Assay for Fas cell surface death receptor (FAS) using HepaRG (AID 2283447). In outline:
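Differentiated HepaRG cells in serum-free induction medium were exposed 48 h to 8 half-log concentrations up to 100 uM in 0.5% DMSO, in duplicate. FAS mRNA was measured by qRT-PCR normalised to ACTB, GAPDH and POLR2A; bidirectional fit versus DMSO.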

Read-out in experiment [14]: Cyclin D2 (CCND2), CCND2 (gene 894)
Description: LTEA_HepaRG_CCND2: Life Technologies and Expression Analysis (LTEA) Assay for Cyclin D2 (CCND2) using HepaRG (AID 2283449).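 Also: CCND2 transcript measured by TaqMan qRT-PCR and normalised to three housekeeping genes.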 In outline: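 HepaRG, 48 h dosing, 8-pt half-log curve from 100 uM, 0.5% DMSO; duplicate wells. Readout: CCND2 transcript by microfluidic qRT-PCR, housekeeping-normalised; bidirectional fit vs DMSO baseline.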

Read-out in experiment [15]: ABC Transporter (ABCB1), ABCB1 (gene 5243)
Description: LTEA_HepaRG_ABCB1: Life Technologies and Expression Analysis (LTEA) Assay for ABC Transporter (ABCB1) using HepaRG (AID 2283460). The essentials:
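HepaRG, 48 h exposure, 8-pt half-log series from 100 uM, 0.5% DMSO vehicle, duplicates. Readout: ABCB1 transcript by Fluidigm TaqMan qRT-PCR, housekeeping-normalized; bidirectional curve fit vs DMSO baseline.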

Activity calls are given as the source filed them. The calls were made as follows: active = hit-call score of the fitted dose curve at least 0.9, where 1 is the maximum; inactive = score below 0.9.

Sequence of Fatty acid synthase (Homo sapiens) (P49327 whole entry, looked up): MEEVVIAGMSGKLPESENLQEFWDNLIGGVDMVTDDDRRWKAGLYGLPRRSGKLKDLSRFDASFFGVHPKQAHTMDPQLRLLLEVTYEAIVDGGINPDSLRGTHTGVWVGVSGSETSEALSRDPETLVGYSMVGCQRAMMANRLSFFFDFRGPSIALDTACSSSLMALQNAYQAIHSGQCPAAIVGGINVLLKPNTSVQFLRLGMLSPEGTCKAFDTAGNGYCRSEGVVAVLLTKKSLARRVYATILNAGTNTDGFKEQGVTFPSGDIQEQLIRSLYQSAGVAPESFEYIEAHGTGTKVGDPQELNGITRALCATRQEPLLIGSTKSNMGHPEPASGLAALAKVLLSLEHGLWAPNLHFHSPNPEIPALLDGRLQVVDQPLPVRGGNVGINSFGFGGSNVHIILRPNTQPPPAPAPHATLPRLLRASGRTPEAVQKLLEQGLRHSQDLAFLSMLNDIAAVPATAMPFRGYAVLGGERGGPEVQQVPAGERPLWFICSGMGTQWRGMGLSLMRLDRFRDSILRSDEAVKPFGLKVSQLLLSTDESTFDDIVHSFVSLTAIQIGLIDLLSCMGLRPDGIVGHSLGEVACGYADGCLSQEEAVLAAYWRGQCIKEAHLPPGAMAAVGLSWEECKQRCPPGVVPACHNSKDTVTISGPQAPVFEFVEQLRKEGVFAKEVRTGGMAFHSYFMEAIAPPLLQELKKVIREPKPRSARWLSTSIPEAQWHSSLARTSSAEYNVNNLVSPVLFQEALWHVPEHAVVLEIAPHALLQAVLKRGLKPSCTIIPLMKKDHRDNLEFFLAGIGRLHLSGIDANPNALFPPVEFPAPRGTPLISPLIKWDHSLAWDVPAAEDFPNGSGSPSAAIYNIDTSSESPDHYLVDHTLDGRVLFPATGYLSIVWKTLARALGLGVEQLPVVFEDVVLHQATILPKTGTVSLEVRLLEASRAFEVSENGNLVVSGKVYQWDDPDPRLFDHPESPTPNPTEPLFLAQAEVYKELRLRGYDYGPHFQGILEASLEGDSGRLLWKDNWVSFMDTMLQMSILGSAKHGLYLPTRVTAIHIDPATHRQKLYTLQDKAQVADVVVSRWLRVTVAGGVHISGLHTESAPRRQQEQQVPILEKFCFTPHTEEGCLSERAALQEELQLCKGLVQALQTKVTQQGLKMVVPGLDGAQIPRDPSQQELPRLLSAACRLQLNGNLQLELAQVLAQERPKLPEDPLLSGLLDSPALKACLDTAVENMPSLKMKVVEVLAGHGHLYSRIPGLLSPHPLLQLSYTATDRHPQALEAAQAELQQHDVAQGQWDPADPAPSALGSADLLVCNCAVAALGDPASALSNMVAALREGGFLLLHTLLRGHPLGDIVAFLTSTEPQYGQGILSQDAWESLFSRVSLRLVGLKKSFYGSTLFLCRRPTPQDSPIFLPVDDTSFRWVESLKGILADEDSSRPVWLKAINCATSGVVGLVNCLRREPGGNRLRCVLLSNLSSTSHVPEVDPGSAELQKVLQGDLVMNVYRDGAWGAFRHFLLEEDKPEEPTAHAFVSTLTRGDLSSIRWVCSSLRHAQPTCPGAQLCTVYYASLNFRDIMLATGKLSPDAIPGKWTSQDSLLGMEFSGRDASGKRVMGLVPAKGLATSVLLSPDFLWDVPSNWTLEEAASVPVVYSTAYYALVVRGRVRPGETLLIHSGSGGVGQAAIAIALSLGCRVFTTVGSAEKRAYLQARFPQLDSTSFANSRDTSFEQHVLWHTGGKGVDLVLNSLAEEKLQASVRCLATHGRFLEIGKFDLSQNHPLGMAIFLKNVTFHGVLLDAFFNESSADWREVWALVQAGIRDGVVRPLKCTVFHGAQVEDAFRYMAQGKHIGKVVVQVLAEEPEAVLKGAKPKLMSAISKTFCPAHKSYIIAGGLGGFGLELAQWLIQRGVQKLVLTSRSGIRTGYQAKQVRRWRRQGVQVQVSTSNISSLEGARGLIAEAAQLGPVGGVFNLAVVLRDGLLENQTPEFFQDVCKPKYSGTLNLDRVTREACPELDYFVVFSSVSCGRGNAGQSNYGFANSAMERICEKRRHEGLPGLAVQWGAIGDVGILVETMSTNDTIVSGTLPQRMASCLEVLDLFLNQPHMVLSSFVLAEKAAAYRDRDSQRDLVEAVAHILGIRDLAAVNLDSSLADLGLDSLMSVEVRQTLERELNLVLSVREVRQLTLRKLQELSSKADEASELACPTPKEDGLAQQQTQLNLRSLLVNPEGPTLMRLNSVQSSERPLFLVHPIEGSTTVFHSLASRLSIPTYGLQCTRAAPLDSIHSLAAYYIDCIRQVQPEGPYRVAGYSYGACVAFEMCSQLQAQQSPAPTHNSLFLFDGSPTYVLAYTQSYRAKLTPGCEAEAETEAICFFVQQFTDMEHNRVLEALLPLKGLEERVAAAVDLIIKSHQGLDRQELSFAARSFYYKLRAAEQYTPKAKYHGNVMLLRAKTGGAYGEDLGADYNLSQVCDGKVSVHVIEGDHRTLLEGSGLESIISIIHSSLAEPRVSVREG

On to `On1ccccc1=S`, for which the call in experiment [1], in [2], in experiment [3], in [4], in experiment [5] and in experiment [6] was inactive. In addition, the outcome in experiment [7], in experiment [8], in experiment [9], in experiment [10], in [11] and in experiment [12] was inactive.

As for `CC(=O)OC[C@H]1O[C@@](COC(C)=O)(O[C@H]2O[C@H](COC(C)=O)[C@@H](OC(C)=O)[C@H](OC(C)=O)[C@H]2OC(C)=O)[C@@H](OC(C)=O)[C@@H]1OC(C)=O`, the call in [13], in experiment [1], in experiment [14], in experiment [2], in experiment [3] and in [4] was inactive. The result in [5], in experiment [7], in [8], in experiment [9], in [10] and in experiment [11] was inactive. Besides, in experiment [12], the molecule was classed as inactive.

As to `CCCCC(CC)COC(=O)c1ccc(C(=O)OCC(CC)CCCC)cc1` (stereo unspecified), the molecule was called inactive in [13], in experiment [1], in [14], in experiment [2], in experiment [3] and in experiment [4]. The result in experiment [5], in [7], in experiment [8], in experiment [9], in experiment [10] and in experiment [11] was inactive. Further, the call in [12] was inactive.

As for `COC(=O)c1ccccc1O`, the result in experiment [13], in experiment [1], in experiment [2], in experiment [3], in [4] and in experiment [5] was inactive. Moreover, the result in [6], in experiment [7], in experiment [8], in [9], in experiment [10] and in experiment [15] was inactive. For the same molecule, the molecule was classed as inactive in experiment [11] and in experiment [12].

Take `COC(=O)CC(=O)OC`: the call in [13], in experiment [2], in experiment [3], in experiment [4], in [5] and in experiment [7] was inactive. The molecule was classed as inactive in [8], in experiment [9], in [10], in experiment [11] and in [12]. In experiment [1], the AC50 – broadly, the concentration at which the activity in the assay is half-maximal – was 50 µM (active).

On to `COc1ccc2sc(C(=O)Nc3nnn[nH]3)c(OC(C)C)c2c1`, for which the AC50 was 63.8 µM (active) in [13]; 89.1 µM (active) in experiment [1]; 50 µM (active) in [2]; 13.1 µM (active) in experiment [3]; 81.3 µM (active) in experiment [4]; 10.9 µM (active) in [5]. In addition, the AC50 in experiment [7] is 25.2 µM (active); in experiment [8] it was 19.9 µM (active); in [9], 31.4 µM (active); in [10] it was 23.6 µM (active); in experiment [11] it was 43.9 µM (active); in [12], 24.4 µM (active). Moreover, the outcome in experiment [14] was inactive.

With `CCCCC(CC)COC(=O)CCCCCCCCC(=O)OCC(CC)CCCC` (stereo unspecified), the outcome in experiment [13], in [1], in experiment [14], in [2], in experiment [3] and in [4] was inactive. Moreover, the result in experiment [5], in experiment [7], in experiment [8], in [9], in experiment [10] and in experiment [11] was inactive. Also, in [12], the result was inactive.

On to `NC(=O)NO`, for which the outcome in experiment [13], in experiment [1], in experiment [14], in [2], in experiment [3] and in experiment [4] was inactive. The molecule was called inactive in [5], in [7], in experiment [8], in experiment [9], in experiment [10] and in experiment [15]. Besides, the call in [11] and in experiment [12] was inactive.

Take `C1N2CN3CN1CN(C2)C3`: the molecule was classed as inactive in [13], in experiment [1], in experiment [14], in experiment [2], in experiment [3] and in [4]. Besides, the outcome in experiment [5], in experiment [7], in experiment [8], in experiment [9], in experiment [10] and in experiment [11] was inactive. For the same molecule, in [12], the call was inactive.

In the case of `COCCOc1cc2cc(C(=O)NC3CCN(C(C)C)CC3)n(CC(=O)Nc3ccc(Cl)cn3)c2cn1`, the call in experiment [13], in experiment [14], in [2], in experiment [8], in experiment [9] and in [11] was inactive. The AC50 in [1] is 32.5 µM (active); in experiment [3], 45 µM (active); in [4] it was 45 µM (active); in [5] it was 53.3 µM (active); in experiment [7], 31.4 µM (active); in experiment [10], 11.6 µM (active). For the same molecule, in experiment [12], the half-maximal activity concentration (AC50) is 45 µM (active).

For `Clc1nc(Cl)c(Cl)c(Cl)c1Cl`, the molecule was classed as inactive in experiment [13], in experiment [1], in experiment [14], in [2], in experiment [3] and in experiment [4]. Besides, the molecule was classed as inactive in experiment [5], in [7], in experiment [8], in experiment [9], in experiment [10] and in experiment [11]. Besides, the molecule was called inactive in experiment [12].

As to `CCOCCOCCOCCO`, the molecule was classed as inactive in [1], in [2], in [3], in experiment [4], in experiment [5] and in [7]. Besides, the molecule was called inactive in experiment [8], in [9], in [10], in experiment [15], in experiment [11] and in experiment [12].

Regarding `CCNc1ccccc1`, the outcome in experiment [13], in experiment [1], in experiment [14], in [2], in [3] and in experiment [4] was inactive. In addition, the molecule was called inactive in experiment [5], in experiment [7], in [8], in experiment [9], in [10] and in experiment [11]. The outcome in experiment [12] was inactive.

On to `O=C1CCC(N2C(=O)c3ccccc3C2=O)C(=O)N1` (stereo unspecified), for which the molecule was classed as inactive in [13], in experiment [1], in experiment [14], in experiment [2], in [3] and in [4]. Further, the molecule was classed as inactive in experiment [5], in experiment [7], in experiment [8], in experiment [9], in experiment [10] and in experiment [11]. In [12], the result was inactive.
